Where a name gives a salt, the structure may show the parent alone. ± gives the standard deviation of the averaged measurements.
What was measured:
[1] = tested on: Saccharomyces cerevisiae BY4741 SeMeCo community; assay: mean cell size (pixel area) (pixels); higher = larger cells; conditions: 10 µM; 24 h; SM minimal medium
Outline: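 A fluorescent Saccharomyces cerevisiae BY4741 community carrying four plasmids was used, with each plasmid complementing one auxotrophy and bearing a fluorescent marker. An overnight preculture at OD600 = 1.0 was diluted to OD600 = 0.3, and 70 µl went into 384-well plates acoustically predosed with drug (final 10 µM) in SM medium for 24 h. After paraformaldehyde fixation, cells were imaged by automated confocal microscopy and analysed in Harmony, giving the mean cell pixel area per well. Each value is the average of 3 replicates. Same SeMeCo high-content imaging drug screen: Selleck FDA-approved drugs at 10 µM, 24 h in SM medium, 384-well plates, 3 replicates.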

[2] = tested on: Saccharomyces cerevisiae BY4741 SeMeCo community; assay: z-score of prototroph abundance vs DMSO median; higher = larger share of this subpopulation than in DMSO controls; conditions: 10 µM; 24 h; SM minimal medium; subpopulation (auxotrophy): Prototroph
Outline: (§1)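 Subpopulation abundance was reported as a z-score against the median of vehicle wells. The Saccharomyces cerevisiae BY4741 community, carrying four plasmids that each restored one auxotrophy and encoded a distinct fluorescent protein, was grown 24 h in minimal SM medium in 384-well plates holding library drugs at 10 µM final. Cells were paraformaldehyde-fixed and imaged by automated confocal microscopy, with single-auxotroph fluorescent strains used for thresholds and autofluorescence correction.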

[3] = tested on: Saccharomyces cerevisiae BY4741 SeMeCo community; assay: z-score of subpopulation abundance vs DMSO median, subpopulation auxotrophic for M; higher = larger share of this subpopulation than in DMSO controls; conditions: 10 µM; 24 h; SM minimal medium; subpopulation (auxotrophy): M
Outline: as §1

[4] = tested on: Saccharomyces cerevisiae BY4741 SeMeCo community; assay: z-score of subpopulation abundance vs DMSO median, subpopulation auxotrophic for L; higher = larger share of this subpopulation than in DMSO controls; conditions: 10 µM; 24 h; SM minimal medium; subpopulation (auxotrophy): L
Outline: as §1

[5] = tested on: Saccharomyces cerevisiae BY4741 SeMeCo community; assay: z-score of subpopulation abundance vs DMSO median, subpopulation auxotrophic for U; higher = larger share of this subpopulation than in DMSO controls; conditions: 10 µM; 24 h; SM minimal medium; subpopulation (auxotrophy): U
Outline: as §1

[6] = tested on: Saccharomyces cerevisiae BY4741 SeMeCo community; assay: z-score of subpopulation abundance vs DMSO median, subpopulation auxotrophic for H; higher = larger share of this subpopulation than in DMSO controls; conditions: 10 µM; 24 h; SM minimal medium; subpopulation (auxotrophy): H
Outline: as §1

[7] = tested on: Saccharomyces cerevisiae BY4741 SeMeCo community; assay: z-score of subpopulation abundance vs DMSO median, subpopulation auxotrophic for LU; higher = larger share of this subpopulation than in DMSO controls; conditions: 10 µM; 24 h; SM minimal medium; subpopulation (auxotrophy): LU
Outline: as §1

[8] = tested on: Saccharomyces cerevisiae BY4741 SeMeCo community; assay: z-score of subpopulation abundance vs DMSO median, subpopulation auxotrophic for LM; higher = larger share of this subpopulation than in DMSO controls; conditions: 10 µM; 24 h; SM minimal medium; subpopulation (auxotrophy): LM
Outline: as §1

[9] = tested on: Saccharomyces cerevisiae BY4741 SeMeCo community; assay: z-score of subpopulation abundance vs DMSO median, subpopulation auxotrophic for HM; higher = larger share of this subpopulation than in DMSO controls; conditions: 10 µM; 24 h; SM minimal medium; subpopulation (auxotrophy): HM
Outline: as §1

[10] = tested on: Saccharomyces cerevisiae BY4741 SeMeCo community; assay: z-score of subpopulation abundance vs DMSO median, subpopulation auxotrophic for HU; higher = larger share of this subpopulation than in DMSO controls; conditions: 10 µM; 24 h; SM minimal medium; subpopulation (auxotrophy): HU
Outline: as §1

[11] = tested on: Saccharomyces cerevisiae BY4741 SeMeCo community; assay: z-score of subpopulation abundance vs DMSO median, subpopulation auxotrophic for UM; higher = larger share of this subpopulation than in DMSO controls; conditions: 10 µM; 24 h; SM minimal medium; subpopulation (auxotrophy): UM
Outline: as §1

[12] = tested on: Saccharomyces cerevisiae BY4741 SeMeCo community; assay: z-score of subpopulation abundance vs DMSO median, subpopulation auxotrophic for HL; higher = larger share of this subpopulation than in DMSO controls; conditions: 10 µM; 24 h; SM minimal medium; subpopulation (auxotrophy): HL
Outline: as §1

[13] = tested on: Saccharomyces cerevisiae BY4741 SeMeCo community; assay: z-score of subpopulation abundance vs DMSO median, subpopulation auxotrophic for HLU; higher = larger share of this subpopulation than in DMSO controls; conditions: 10 µM; 24 h; SM minimal medium; subpopulation (auxotrophy): HLU
Outline: as §1

[14] = tested on: Saccharomyces cerevisiae BY4741 SeMeCo community; assay: z-score of subpopulation abundance vs DMSO median, subpopulation auxotrophic for HLM; higher = larger share of this subpopulation than in DMSO controls; conditions: 10 µM; 24 h; SM minimal medium; subpopulation (auxotrophy): HLM
Outline: as §1

[15] = tested on: Saccharomyces cerevisiae BY4741 SeMeCo community; assay: z-score of subpopulation abundance vs DMSO median, subpopulation auxotrophic for HUM; higher = larger share of this subpopulation than in DMSO controls; conditions: 10 µM; 24 h; SM minimal medium; subpopulation (auxotrophy): HUM
Outline: as §1

[16] = tested on: Saccharomyces cerevisiae BY4741 SeMeCo community; assay: z-score of subpopulation abundance vs DMSO median, subpopulation auxotrophic for LUM; higher = larger share of this subpopulation than in DMSO controls; conditions: 10 µM; 24 h; SM minimal medium; subpopulation (auxotrophy): LUM
Outline: as §1

[17] = tested on: Saccharomyces cerevisiae BY4741 SeMeCo community; assay: z-score of subpopulation abundance vs DMSO median, subpopulation auxotrophic for HLUM; higher = larger share of this subpopulation than in DMSO controls; conditions: 10 µM; 24 h; SM minimal medium; subpopulation (auxotrophy): HLUM
Outline: as §1

| Structure (SMILES) | mean cell size [1] | z-score of prototroph abundance [2] | z-score of subpopulation abundance [3] | z-score of subpopulation abundance [4] | z-score of subpopulation abundance [5] | z-score of subpopulation abundance [6] | z-score of subpopulation abundance [7] | z-score of subpopulation abundance [8] | z-score of subpopulation abundance [9] | z-score of subpopulation abundance [10] | z-score of subpopulation abundance [11] | z-score of subpopulation abundance [12] | z-score of subpopulation abundance [13] | z-score of subpopulation abundance [14] | z-score of subpopulation abundance [15] | z-score of subpopulation abundance [16] | z-score of subpopulation abundance [17] |
| --- | --- | --- | --- | --- | --- | --- | --- | --- | --- | --- | --- | --- | --- | --- | --- | --- | --- |
| CC(C)c1nc(N(C)S(C)(=O)=O)nc(-c2ccc(F)cc2)c1/C=C/[C@@H](O)C[C@@H](O)CC(=O)O [Rosuvastatin] | 11.22 ± 0.092 | -2.69 | -1.77 | 2.53 | -1.39 | 4.84 | 1.31 | 0 | 2.17 | 1.77 | 1 | 5.32 | 1.68 | 3.7 | 2.38 | 1.84 | 2.76 |
| CCCCOC(=O)c1ccc(O)cc1 [Butylparaben] | 12.3 ± 0.29 | 1.77 | -0.57 | -0.62 | -0.7 | -1.64 | -1.79 | -0.49 | -1.19 | -1.93 | -1.24 | -0.99 | -1.3 | -0.41 | -1.38 | -0.62 | 0.07 |
| CC1(C)S[C@@H]2[C@H](NC(=O)[C@H](N)c3ccccc3)C(=O)N2[C@H]1C(=O)OCOC(=O)[C@@H]1N2C(=O)C[C@H]2S(=O)(=O)C1(C)C [Sultamicillin] | 12.26 ± 0.082 | -1.74 | 0.2 | 1.05 | 0.83 | – | 0.83 | 0.38 | 0.78 | 2.39 | 0.83 | 2.28 | 1.83 | 1.63 | 1.4 | 1.13 | 0.86 |
| CCN(CC)C(=O)C1(c2ccccc2)CC1CN (stereo unspecified) [Milnacipran HCl] | 12.3 ± 0.28 | 0.28 | -0.86 | 0.74 | 0.47 | -1.04 | 0.01 | 0 | -0.8 | -0.14 | 0.33 | -0.61 | -0.08 | -0.14 | -0.13 | 0.17 | -0.13 |
| Cc1nccn1CC1CCc2c(c3ccccc3n2C)C1=O (stereo unspecified) [Ondansetron Hydrochloride Dihydrate] | 12.3 ± 0.24 | 0.12 | 0.38 | -0.38 | 1.06 | – | -0.34 | -0.17 | -0.61 | 0.2 | 0.75 | -0.09 | -0.6 | -0.48 | 0.55 | -0.16 | -0.23 |
| NC(=O)c1cnccn1 [Pyrazinamide] | 12.6 ± 0.23 | -0.04 | 0.41 | -1.21 | 1.27 | -0.45 | 0.31 | -0.13 | -0.55 | -0.29 | 1.23 | -0.42 | -0.7 | -0.57 | 0.08 | -0.08 | -0.48 |
| COc1ccc(-c2nc3cc(C4=NNC(=O)CC4C)ccc3[nH]2)cc1 (stereo unspecified) [Pimobendan] | 12.31 ± 0.12 | -0.89 | 0.83 | 1.93 | -0.84 | 0.76 | 0.46 | 1.71 | 0.78 | -0.28 | -0.05 | 0.79 | 1.42 | 0.33 | 0.52 | 1.6 | 1.6 |
| Cc1c(Cl)cccc1Nc1ccccc1C(=O)O [Tolfenamic Acid] | 12.7 ± 0.24 | 1.21 | -0.25 | -2.08 | 0.15 | – | -1.24 | -1.47 | -1.11 | -0.34 | -0.9 | -0.69 | -1.46 | -0.79 | -0.87 | -1.95 | -1.09 |
| Cn1c([N+](=O)[O-])cnc1COC(N)=O [Ronidazole] | 12.5 ± 0.033 | 1.22 | -0.37 | -0.01 | 0.01 | – | -0.22 | -0.82 | -1.32 | -1.13 | -0.8 | -0.38 | -0.68 | -0.96 | -0.57 | -0.5 | -0.24 |
| CCOC(=O)OC(C)OC1=C(C(=O)Nc2ccccn2)N(C)S(=O)(=O)c2ccccc21 (stereo unspecified) [Ampiroxicam] | 12.3 ± 0.37 | 0.81 | 0 | -0.1 | -0.79 | -0.19 | -0.67 | 0.15 | -0.5 | -0.62 | 0.08 | -0.64 | -0.83 | -0.4 | -0.48 | -0.42 | -0.78 |
| O=C(CCCN1CCC(O)(c2ccc(Cl)cc2)CC1)c1ccc(F)cc1 [Haloperidol] | 12.4 ± 0.2 | 0.57 | -0.16 | 0.68 | -0.4 | – | -0.75 | 0.48 | -0.68 | -0.95 | -0.69 | 0.01 | 0.13 | -0.12 | -0.8 | -0.06 | 0.12 |
| NC(=O)N1c2ccccc2CC(=O)c2ccccc21 [Oxcarbazepine] | 12.4 ± 0.25 | 0.37 | -0.31 | -0.68 | 0.16 | -0.49 | -0.37 | 0.14 | 0 | 0.16 | 0.07 | -0.1 | -0.11 | -1.13 | 0.19 | 0.55 | 0.1 |
| O=C(O)c1ccccc1C(=O)Nc1ccc(S(=O)(=O)Nc2nccs2)cc1 [Phthalylsulfathiazole] | 12 ± 0.48 | -0.99 | 1.08 | -0.97 | 1.18 | -0.26 | -0.05 | 0.02 | 0.77 | 1.23 | 1.23 | -0.66 | 0.04 | -0.76 | 0.99 | -0.13 | 0.99 |
